# HEK293 tox: qHTS of GLP-1 Receptor Inverse Agonists: Cytotox Screen; HEK293 cAMP-luciferase reporter cells, luminescence, 24 h; Potency, µM (highest dose often 38.3 µM), actives largely listed as inhibitors; 0.13% of 410,000 active; AID 624418, 2012;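 note: loss of luciferase light is scored as toxicity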
#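 Compound-treated cells are incubated 24 hr at 37 deg C under 5% CO2 after a 12 hour attachment period, then luciferase detection reagent is added and luminescence is measured following 12 min at room temperature; lowered signal indicates toxicity.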
# TrxR1 substrate: qHTS Assay for Substrates of Mammalian Selenoprotein Thioredoxin Reductase 1 (TrxR1): qHTS; Potency, µM (titrated, usually from 114 µM); 0.01% of 390,000 active; purified TrxR1 substrate turnover, NADPH consumption readout; Thioredoxin reductase 1, cytoplasmic (Rattus norvegicus), O89049; AID 588456, 2011; note: nearly all actives have a fitted effect of over 50% in size
#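 Rat TrxR1, dispensed at 90 nM, was prereduced with 400 uM NADPH (final) for 5 min at ~22 deg C, then incubated with compound 15 min before 400 uM selenite. A first-read NADPH fluorescence drop versus no-compound background flagged substrates.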
# mIDH1 inhibitor: qHTS for Inhibitors of mutant isocitrate dehydrogenase 1 (IDH1): qHTS | Isocitrate dehydrogenase [NADP] cytoplasmic (Homo sapiens), O75874 | IDH1-R132H enzyme, NADPH consumption, diaphorase/resazurin fluorescence | Potency, µM (titrated, usually from 76.6 µM), usual class: inhibitors | 0.093% of 390,000 active; note: nearly all actives have a fitted effect of over 65% in size
#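 IDH1-R132H (0.5 ug/mL dispensed) in pH 7.5 Tris buffer was preincubated 30 min with compound, then given a substrate mix of 0.016 mM NADPH and 2 mM alpha-KG for 80 min at room temperature; remaining NADPH was read by diaphorase/resazurin fluorescence.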
# GLP1R inv ag: qHTS of GLP-1 Receptor Inverse Agonists (Inhibition Mode); HEK293 GLP-1R CRE-luciferase, luminescence, 24 h; GLP-1R form is constitutively active; Potency, µM (titrated, usually from 38.3 µM), hits mostly inhibitors; 1.6% of 410,000 active; note: nearly all actives have a fitted effect of over 55% in size
# Target sequence (P43220 whole entry, looked up): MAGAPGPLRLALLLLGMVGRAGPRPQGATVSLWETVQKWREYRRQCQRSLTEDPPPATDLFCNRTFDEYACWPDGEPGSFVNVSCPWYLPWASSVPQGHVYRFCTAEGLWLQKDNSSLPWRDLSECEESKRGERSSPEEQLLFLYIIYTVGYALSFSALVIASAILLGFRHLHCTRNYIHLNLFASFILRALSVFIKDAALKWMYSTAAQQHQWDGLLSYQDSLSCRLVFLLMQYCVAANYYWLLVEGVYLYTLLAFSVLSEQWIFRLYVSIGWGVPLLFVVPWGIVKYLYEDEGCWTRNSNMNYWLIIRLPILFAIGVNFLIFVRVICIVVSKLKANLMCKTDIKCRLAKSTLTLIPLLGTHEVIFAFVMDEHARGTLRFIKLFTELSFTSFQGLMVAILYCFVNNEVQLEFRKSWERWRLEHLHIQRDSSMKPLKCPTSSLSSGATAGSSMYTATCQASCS
#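 HEK293 cells stably co-expressing constitutively active GLP-1R and a cAMP-responsive luciferase reporter were seeded in DMEM with 10% Nu serum, given compounds after 12 h, and incubated 24 h at 37 deg C. Luminescence was then read.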
# GLP1R ag: qHTS of GLP-1 Receptor Agonists; HEK293 GLP-1R CRE-luciferase, luminescence, 4-6 h; cells express a hypersensitive GLP-1R form; Potency, µM (top dose mostly 45.6 µM), most hits filed as activators; Glucagon-like peptide 1 receptor (Homo sapiens), P43220; 0.007% of 380,000 active
# rTrxR1 inhibitor: qHTS Assay for Inhibitors of Mammalian Selenoprotein Thioredoxin Reductase 1 (TrxR1): qHTS; 1% of 390,000 active; AID 588453, 2011; recombinant rTrxR1, NADPH fluorescence consumption, selenite substrate; Potency, µM (titrated, usually from 114 µM), actives largely listed as inhibitors; Thioredoxin reductase 1, cytoplasmic (Rattus norvegicus), O89049; note: nearly all actives have a fitted effect of over 65% in size
#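 Rat TrxR1 (90 nM in the dispensed reagent) was pre-reduced with 400 uM NADPH for 5 min at room temperature, then incubated with compound for 15 min. After 400 uM selenite was added, NADPH fluorescence (Ex 340/Em 450 nm) was followed for 8 min.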
# Hits are given with their value; 0 = inactive; ? = inconclusive; - = not tested or not shown; [ ] = remark or other dose. Compounds with a hit are over-represented: about 2.7% of the library has one in this group of screens. Calls come from the whole dose curve; as a rule, active = well fitted curve in the direction sought with a large enough effect; inconclusive = small, poorly fitted or top-dose-only effect, or another doubt; inactive = no such curve, though single readings can be large; an effect the other way counts as inactive or inconclusive.
SMILES,HEK293 tox,TrxR1 substrate,mIDH1 inhibitor,GLP1R inv ag,GLP1R ag,rTrxR1 inhibitor
Cc1ccc(S(=O)(=O)/C=C/C#N)cc1,-,0,-,-,-,0.95µM
COc1cc(NC(=S)Nc2ccc(S(=O)(=O)N3CCOCC3)cc2)cc(OC)c1OC,0,0,0,0,0,14µM
O=S1(=O)C=C(Sc2nnc(-c3ccccc3)o2)c2ccccc21,?,0,0,0,0,0.4µM
Cc1cc(C)nc(-n2nc(C)cc2NC(=O)CN2CCCC2)n1,?,0,0,?,0,0
CCc1ccc(Cn2c(CNS(=O)(=O)c3ccc([N+](=O)[O-])cc3)nc3cccnc32)cc1,0,0,0,0,-,0
CCS(=O)(=O)c1ccc(N=Nc2ccc(O)c3ncccc23)c(OC)c1,?,0,0,0,0,0
Cc1cc(C)n(-c2nc3cc(Cl)c(Cl)cc3nc2Nc2ccc(F)cc2C)n1,0,0,0,0,-,0
Cc1cc2ncn(-c3ncnc4sc5c(c34)CCCC5)c2cc1C,0,0,0,0,0,0
Cc1cccc(NC(=S)NCC23C=CC(O2)C2C(=O)N(c4ccc(Cl)cc4)C(=O)C23)c1 (configuration not stated),0,0,0,?,0,7.9µM
O=C(NCc1ccco1)c1ccc(C(=O)NCc2ccco2)cc1,0,0,0,0,0,0[11.4 µM]
O=c1[nH]cc(CCc2ccccc2)c2ncncc12,-,0,-,-,-,0
CCS(=O)(=O)Nc1ccc(-c2cc(-c3ccccc3)c3cc(C)ccc3n2)cc1,0,0,0,7.08µM,0,0
O=C(CN1C(=O)NC(c2ccccc2)(c2ccccc2)C1=O)N1CCN(c2ccccc2F)CC1,0,0,0,?,0,0
O=C1C(=C(I)I)c2ccccc2-c2ccccc21,0,0,0,0,0,0.89µM
CC[C@@H](C)[C@H](CN[C@H](CNC)C(C)C)NC[C@@H](C)c1ccc(CC(C)C)cc1,11µM,0,0,?,0,0
O=C1C=CC(=O)N1,0,0,0,0,0,2µM
CCc1cc(SC#N)cc(C)c1NC(=O)CCl,0,0,0,?,0,?
CCOn1c(-n2nc(C)cc2C)nc2ccccc2c1=O,0,0,0,0,0,0
CCOC(=O)N1CCC(N(CCN(C)C)C(=S)Nc2cccc(SC)c2)CC1,0,0,0,5.62µM,0,0
O=C(NCCCN1CCOCC1)c1ccc(Sc2ccccc2Cl)c([N+](=O)[O-])c1,0,0,0,3.55µM,0,0
O=C1C=CCC(/C=C/c2ccccc2)O1 (configuration not stated),0,0,0,2.51µM,0,0
O=C(NCc1ccco1)c1ccc2c(c1)C(=O)c1ccccc1-2,0,0,0,0,0,20µM
OC(c1ccc(F)c(F)c1)c1nc(-c2cccc(C(F)(F)F)c2)cs1 (configuration not stated),0,-,-,?,0,-
CCOC(=O)c1c(C)oc2c1c(C(c1cccnc1)N1CCOCC1)c(O)c1ccccc12 (configuration not stated),0,0,?,0,0,11µM
O=C(NCc1ccc(F)cc1)c1ccccc1OCc1ccccc1,0,0,0,10µM,0,0
SMILES,HEK293 tox,TrxR1 substrate,mIDH1 inhibitor,GLP1R inv ag,GLP1R ag,rTrxR1 inhibitor
NS(=O)(=O)c1ccc(-c2ccc(C=O)o2)cc1,0,0,0,0,0,0
COc1cccc(-c2csc(N3CCN(C(=S)Nc4cccc(Cl)c4)CC3)n2)c1,0,0,0,10µM,0,0
Cc1ccc(S(=O)(=O)N2CCCCC2)cc1C(=O)NCCC1=CCCCC1,0,0,0,?,0,0
Cc1cccc2cc(C#N)c(NCCNS(=O)(=O)c3ccccc3)nc12,0,0,0,0,0,0
Cc1ccc(-c2ccc(/C=N/c3ncn[nH]3)o2)cc1Cl,?,0,0,8.9µM,0,0
O=S1(=O)CCOC[C@H](c2ccccc2)N1Cc1ccc(Cl)c(Cl)c1,-,0,-,-,-,0
COc1ccc(OC)c(NC(=O)c2cc(C3CC3)nc3c2c(C)nn3-c2ccc(C)cc2)c1,0,0,0,0,-,0
COc1ccc(CN(CCC(c2ccccc2)c2ccco2)C(=O)c2ccco2)cc1 (configuration not stated),0,0,0,?,0,?
OCCN1CCN(Cc2cc(Cl)c3cccnc3c2O)CC1,?,0,0,?,0,0
CCCN1CNc2c(c(=O)[nH]c(=S)n2CCc2cc(OC)ccc2OC)C1,-,0,-,-,-,0
O=C1C(Nc2cccc(O)c2)=C(N2CCCCC2)C(=O)c2ccccc21,3.5µM,0,0,?,0,?
O=C(c1ccc(OC2CCN(CCc3ccccc3)CC2)cc1)N1CCCCC1CCCO (configuration not stated),0,0,0,11µM,0,0
O=C(CN1C(=O)NC(c2ccccc2)(c2ccccc2)C1=O)N1CCN(c2ccc(F)cc2)CC1,?,0,0,7.9µM,0,0
CCCOc1ccccc1C1C(C(=O)Nc2ccccc2)=C(C)Nc2nnnn21 (configuration not stated),?,0,0,8.9µM,-,0
O=C(NCc1ccccc1CN1CCCC1)c1ccc(S(=O)(=O)Nc2ccccc2)cc1,0,-,0,13µM,0,-
COc1ccc(NS(=O)(=O)c2cc3c(cc2C)N(C)CCO3)cc1,0,0,0,?,0,0
Cc1ccc(CNC(=O)CN(c2ccc(Cl)cc2Cl)S(=O)(=O)c2ccccc2)cc1,0,0,0,10µM,-,0
CN(C)c1ccc(/C=C/c2cc(N(C)C)nc3ccccc23)cc1,-,0,-,-,-,0
c1ccc2c(c1)ncn2-c1ncnc2sc3c(c12)CCCC3,0,0,0,4.5µM,0,0
CN(C)c1ccc(/C=C/c2c[n+](C)cc3ccccc23)cc1,-,0,-,-,-,0

# Bioassay records as filed in PubChem.
